Experimental findings from PubChem BioAssay (NCATS) are described below.

Results filed as inconclusive are left out. Where a call stands in place of a potency, no number is given. Activity calls are given as the source filed them. The call rests on the fitted dose curve; in most records, active means well fitted cell-killing curve with a large enough effect; inconclusive means small, poorly fitted or top-dose-only effect, or effect the other way; inactive means flat fitted curve, though single readings scatter.
Potency means the concentration at half of the fitted maximal effect.

This assay concerns HeLa. The assay can be described thus: Primary qHTS to identify gynecologic anti-cancer compounds using libraries of approved drugs and bioactive compounds (AID 1345084). Further: nearly all actives have a fitted effect of over 55% in size. Conditions: Gynecologic cancer cell panel viability, ATPlite luminescence, 48 h; series mostly up to 57.5 µM. The gist of the method: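 ATP-based viability (ATPlite), 1,000 cells/well, 16 h pre-incubation, 48 h compound at 37 C, 5% CO2, 15 min RT before read.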
In the case of `CN=C(NC#N)NCCSCc1csc(N=C(N)N)n1`, the Potency entry was “inactive”.

With `CCCCOc1ccc(C(=O)CCN2CCCCC2)cc1`, the Potency result was “inactive”.

In the case of `CC(=O)c1ccc2c(c1)N(CCCN1CCC(CCO)CC1)c1ccccc1S2`, the Potency result is “inactive”.

As to `Oc1c(I)cc(Cl)c2cccnc12`, the Potency entry is “inactive”.

Regarding `COc1c2occc2c(OC)c2c(=O)cc(C)oc12`, the Potency result was “inactive”.

`COc1cccc2c1C(=O)c1c(O)c3c(c(O)c1C2=O)C[C@@](O)(C(C)=O)C[C@@H]3O[C@H]1C[C@H](N)[C@H](O)[C@H](C)O1`: the Potency was 4.47 µM (active).

Turning to `COCc1c(C(C)C)nc(C(C)C)c(/C=C/[C@@H](O)C[C@@H](O)CC(=O)O)c1-c1ccc(F)cc1`, the Potency is 1.78 µM (active).

Regarding `COc1ccc(OC)c(C(O)CNC(=O)CN)c1` (centres undefined), the Potency entry is “inactive”.

With `CCCCC(CC)CN=C(N)NC(N)=NCCCCCCN=C(N)NC(N)=NCC(CC)CCCC` (centres undefined), the Potency is 17.8 µM (active).

Consider `CC(C)(C(=O)c1cccnc1)c1cccnc1`, for which the Potency entry is “inactive”.

In the case of `c1ccc(-c2ccc(C(c3ccccc3)n3ccnc3)cc2)cc1` (centres undefined), the Potency entry was “inactive”.

With `O=c1c(-c2ccccc2)c1-c1ccccc1`, the Potency entry was “inactive”.

Consider `C[C@]12CCC(=O)C=C1[C@@H]1C[C@@H]1[C@H]1[C@@H]3[C@@H]4C[C@@H]4[C@@]4(CCC(=O)O4)[C@@]3(C)CC[C@@H]12`, for which the Potency was 3.55 µM (active).

For `C[n+]1c2cc(N)ccc2cc2ccc(N)cc21` (tested in a mixture with another compound), the Potency was 8.91 µM (active).

Turning to `CN(C)C(=S)SC(=S)N(C)C`, the Potency result is “inactive”.

`C=C(CC)C(=O)c1ccc(OCC(=O)O)c(Cl)c1Cl`: the Potency entry was “inactive”.

In the case of `CN1CCN(CCCN2c3ccccc3Sc3ccc(S(=O)(=O)N(C)C)cc32)CC1`, the Potency result was “inactive”.

As for `O=C1[C@H]2CCCC[C@H]2C(=O)N1CCCCN1CCN(c2nsc3ccccc23)CC1`, the Potency entry is “inactive”.

As to `C[C@H](O)C(=O)Nc1c(I)c(C(=O)NC(CO)CO)c(I)c(C(=O)NC(CO)CO)c1I`, the Potency entry is “inactive”.

For `Cc1c(C)n(CCN(C)C)c2ccc(C(=O)OCCN(C)C)cc12`, the Potency result was “inactive”.

For the molecule `O=C(N/N=C/c1ccccc1O)c1ccncc1`, the Potency result was “inactive”.

On to `CCN(CC)CCOc1ccc(C(O)(Cc2ccc(Cl)cc2)c2ccc(C)cc2)cc1` (centres undefined), for which the Potency entry was “inactive”.

Consider `CN(C/C=C/c1ccccc1)Cc1cccc2ccccc12`, for which the Potency entry was “inactive”.

With `COc1cc2c(cc1OC)C(=O)C(CC1CCN(Cc3ccccc3)CC1)C2` (centres undefined), the Potency entry was “inactive”.

On to `Nc1ccn([C@@H]2O[C@H](CO)[C@@H](O)C2(F)F)c(=O)n1`, for which the Potency result is “inactive”.

Consider `c1ccc(OCc2ccc(CCCN3CCOCC3)cc2)cc1`, for which the Potency entry was “inactive”.

Turning to `Cc1cccn2c(=O)c(-c3nnn[nH]3)cnc12`, the Potency result was “inactive”.

With `CCN(CC)C(=O)/C(C#N)=C/c1cc(O)c(O)c([N+](=O)[O-])c1`, the Potency result is “inactive”.

With `CC(=O)N(O)CCCCCNC(=O)CCC(=O)N(O)CCCCCNC(=O)CCC(=O)N(O)CCCCCN`, the Potency entry is “inactive”.

Regarding `CCCCCCCCCCCCCCCC[N+](C)(C)CC`, the Potency was 28.2 µM (active).

Consider `O=C(CCCN1CCC(O)(c2ccc(Br)cc2)CC1)c1ccc(F)cc1`, for which the Potency result was “inactive”.

As to `CCOc1ccc(Cc2nccc3cc(OCC)c(OCC)cc23)cc1OCC`, the Potency entry is “inactive”.

Consider `CCOc1ccc2nc3cc(N)ccc3c(N)c2c1`, for which the Potency result is “inactive”.

Take `CCC(C(=O)OCCN(CC)CC)c1ccccc1` (centres undefined): the Potency result is “inactive”.
